Results from PubChem BioAssay (NCI).
This is part of a sample that, as a whole, favours compounds with a hit. Of some 83,000 tested, about 20% had one in any assay.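 In brief: 96-well plates, 48 h treatment, single concentration, percent growth endpoint.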 Calls of active or inactive are those of the source. The calls were made as follows: active = growth percent below 10; inactive = the rest.

Assays:
Experiment in all cases: NCI-60 one-dose screen, 48 h (100 = growth as untreated, 0 = no growth, -100 = all killed)
Conditions in all cases: 10 µM
[1] = system: NCI-H23 lung
[2] = system: NCI-H226 lung
[3] = system: NCI-H322M lung
[4] = system: NCI-H460 lung
[5] = system: NCI-H522 lung
[6] = system: A549/ATCC NSCLC
[7] = system: 786-0 renal
[8] = system: COLO 205 colon
[9] = system: DU-145 prostate
[10] = system: K-562 leukemia
[11] = system: MALME-3M melanoma
[12] = system: MDA-MB-231 breast
[13] = system: RXF 393 renal
[14] = system: SF-268 CNS
[15] = system: SF-295 CNS
[16] = system: SF-539 CNS
[17] = system: UACC-257 melanoma
[18] = system: M14 melanoma
[19] = system: HCT-15 colon

Measured: growth

COc1ccc(Nc2ncnc3c2c(SC)nn3-c2ccccc2)cc1
inactive: [1] 89.8% | [2] 85.5% | [3] 82.4% | [4] 99.4% | [5] 61.3% | [6] 86% | [7] 93.9% | [8] 111% | [9] 101% | [10] 94% | [11] 93% | [12] 93.4% | [13] 81.3% | [14] 95.1% | [15] 88.7% | [16] 99.3% | [17] 106% | [18] 94.4% | [19] 89.2%

C(CCCC1=NCCO1)CCCC1=NCCO1
inactive: [1] 97.2% | [2] 95.8% | [3] 118% | [4] 104% | [5] 103% | [6] 101% | [7] 99.1% | [8] 99.5% | [9] 108% | [10] 110% | [11] 106% | [12] 104% | [13] 95.6% | [14] 104% | [15] 101% | [16] 101% | [17] 104% | [18] 109% | [19] 99.3%

CC(C)(Cl)CCC1=C(Cl)C(=O)c2ccccc2C1=O
active: [5] -29.7% | [10] -20%
inactive: [1] 32.9% | [2] 62.8% | [3] 100% | [4] 65.6% | [6] 82% | [7] 101% | [8] 84% | [9] 104% | [11] 128% | [12] 34.1% | [13] 28.8% | [14] 65.7% | [15] 105% | [16] 37.4% | [17] 39.2% | [18] 63.9% | [19] 22.7%

CCCCCC(=O)c1ccc(OCCCN2CCN(C(=O)OCC)CC2)cc1
inactive: [1] 81.2% | [2] 73% | [3] 119% | [4] 99.1% | [5] 101% | [6] 94.8% | [7] 97.5% | [8] 96.3% | [9] 107% | [10] 66.4% | [12] 99.5% | [13] 102% | [14] 108% | [15] 81.8% | [16] 104% | [17] 95.6% | [18] 103% | [19] 85.1%

CCCCCCN1CCN(Cc2ccc(N(CC)CC)cc2)C(=O)C1=O
inactive: [1] 39.9% | [2] 64.2% | [3] 32% | [4] 10.5% | [6] 21.6% | [7] 51.3% | [10] 11.7% | [11] 10.1% | [12] 44.4% | [14] 42.5% | [15] 11.8% | [17] 33.7% | [19] 41.5%
active: [5] -7.64% | [8] 6.83% | [9] -7.77% | [13] 7.71% | [16] -1.86% | [18] 9.15%

CCCCN(CCCC)c1cc(C(=O)CCCCCN)c2ccccc2n1
inactive: [1] 94.5% | [2] 93% | [4] 31.8% | [5] 76.9% | [7] 38.8% | [8] 17.4% | [12] 78.3% | [13] 82.5% | [16] 83.6% | [18] 14.4% | [19] 60.1%
active: [3] -30.8% | [6] -31.8% | [9] -81.1% | [10] -67.9% | [11] -74.4% | [14] -58% | [15] -62.3%

COc1ccccc1CNCCN1C(=O)c2ccc3c4c(ccc(c24)C1=O)C(=O)N(CCNCc1ccccc1OC)C3=O
active: [1] -70.5% | [2] -74.7% | [3] -65.4% | [4] -91.3% | [5] -83.4% | [6] -93% | [7] -82.4% | [8] -97.5% | [9] -100% | [10] -43.8% | [11] -92% | [12] -18.4% | [14] -79.5% | [15] -56.7% | [16] -97.3% | [17] -96.4% | [18] -94% | [19] -77.1%

N#Cc1ncc(-c2cc(F)c(F)c(F)c2)c(NC2CCCCCC2)n1
inactive: [1] 92.9% | [2] 94.6% | [3] 105% | [4] 95.7% | [5] 94.8% | [6] 95.8% | [7] 101% | [8] 88.5% | [9] 108% | [10] 92% | [11] 131% | [12] 91.7% | [13] 84.7% | [14] 82.3% | [15] 89.3% | [16] 97.5% | [17] 93.6% | [18] 101% | [19] 85.2%
